Broadly, the inhibition is the drop in the measured response relative to a control, in per cent.

Out of some 360,000 compounds screened, about 1,800 (0.5%) were called active. The sample as a whole holds a higher share of actives than the screen did. A number with no mark means an inactive call.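 The calls were made as follows: active = mean inhibition of at least 75% with every replicate also reaching 75%; inconclusive = mean inhibition at least 75% but some replicate below; inactive = mean inhibition below 75%.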

We go through 88 compounds from PubChem BioAssay AID588674 (Broad Institute, 2011).

This assay is described as follows: reduction of Shn3 3'UTR firefly luciferase signal, primary screen, Schnurri-3 inhibitor project, cell-based, Clone20 osteoblasts, set 2 (AID 588674).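 Also: 0% = median of neutral control wells and 100% = pilot-screen positive control compound.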 As to conditions: Clone20 osteoblast Shn3 3'UTR firefly luciferase, 24 h; at 12.5 µM; active compounds read high.
For `NS(=O)(=O)c1ccc(NC(=O)COC(=O)c2ccco2)cc1`, the inhibition was 2.57%. Turning to `CNC(=O)c1cccc2nc3ccccc3nc12`, the inhibition is -0.196%. Regarding `Cc1noc(C)c1COC(=O)Cn1c(C)nc2ccccc21`, the inhibition was 6.2%. On to `FC(F)(F)c1cccc(-c2nc(COc3ccc(Cl)cc3Cl)no2)c1`, for which the inhibition was 6.45%.

With `Cc1ccc(C)c(Cn2nnc3c(=O)[nH]c(C(=O)Nc4ccc(F)cc4)nc32)c1`, the inhibition is 6.9%. Regarding `N#Cc1c(-c2ccc(F)cc2)cc(C2CC2)nc1SCC(=O)c1cccs1`, the inhibition was -3.6%. On to `OCc1n[nH]c(CO)n1`, for which the inhibition was -14.1%.

Turning to `O=C1CSC(c2ccc(Cl)cc2)N1` (stereo not drawn), the inhibition is -10.9%.

Turning to `CCCCCCCCCCOC(=O)Cn1c(COc2ccc(C)cc2)[n+](C)c2ccccc21`, the inhibition is 94.3% (active). In the case of `Cc1ncoc1C(=O)NCCC(c1ccccc1)c1ccccc1` it was 17.9%; in that of `Cc1ccc2c(c1)N(C(=O)CCC(=O)N1CCc3ccccc3C1)CCO2`, 11.3%; in that of `COc1ccc(CNc2ncnc3ccccc23)cc1`, 86.1% (active). Take `Cn1c(=O)c2c(nc(OCc3cccnc3)n2Cc2ccccc2)n(C)c1=O`: the inhibition was 30%. With `COc1ccccc1N1CCN(C(=O)C2Cc3ccccc3CN2C(=O)c2ccco2)CC1` (stereo not drawn), the inhibition was -11.8%. For `COCCCNC(=O)Cn1cc(C(=O)C2CC2)c2ccccc21` the value was 11.6%; for `CCCCN1CC(N2CCN(Cc3cccc(C)c3)CC2)CS1(=O)=O` (stereo not drawn), 4.01%. In the case of `Cc1cc(C)nc(N/N=C/c2c(CO)cnc(C)c2O)n1` it was 39%; in that of `Cn1cc(CN2CCCC(CO)C2)c(-c2ccc(Oc3ccccc3)cc2)n1` (stereo not drawn), 6.06%; in that of `O=C(NCc1ccc(F)cc1)c1cc(C2CCCCN2C(=O)c2cccs2)on1` (stereo not drawn), 4.41%. Regarding `Cc1ccc(C)c(N2CCN(C(=O)CCCn3c(=O)c4cccn4c4cccnc43)CC2)c1`, the inhibition is 8.64%. As for `CC(/C=C/C1(O)C(C)CC(=O)CC1(C)C)OC1OC(CO)C(O)C(O)C1O` (stereo not drawn), the inhibition was -14.8%.

For the compound `COc1ccc(NC(=O)C2Cc3c(-c4cccc(NC(C)=O)c4)ccnc3O2)cc1OC` (stereo not drawn), the inhibition was 47.1%. Take `COc1cccc(CNC(=O)C(=O)NCCC2CCCCN2S(=O)(=O)c2ccc(C)cc2)c1` (stereo not drawn): the inhibition was 13.1%.

On to `Cc1ccc(S(=O)(=O)Nc2ccc3ncccc3c2)cc1`, for which the inhibition was 86.6% (active). On to `O=C(OC12CC3CC(CC(C3)C1)C2)c1ccc(NCc2cc(O)ccc2O)cc1`, for which the inhibition was 98.1% (active). With `Cc1ccc(-n2c(SCC(=O)N/N=C/C=C/c3ccccc3[N+](=O)[O-])nc3ccccc3c2=O)cc1`, the inhibition is 1.32%. As for `O=C(OCCN1C(=O)c2ccccc2C1=O)[C@@H]1CC(O)CN1S(=O)(=O)c1ccccc1[N+](=O)[O-]` (stereo partly drawn), the inhibition was -5.63%. For `COc1cc(C(=O)OCCCN2CCOCC2)cc(OC)c1OC` the value was 8.18%. In the case of `COc1cccc(/C=N/Nc2ncc(C(F)(F)F)cc2Cl)c1O` it was 89.9% (active); in that of `CN1C2CCC1CC(NC(=O)c1ccc([N+](=O)[O-])cc1)C2` (stereo not drawn), -1.34%. In the case of `CN(CC1CCCO1)S(=O)(=O)c1ccc(C(=O)Nc2ccc([N+](=O)[O-])cc2)cc1` (stereo not drawn), the inhibition is 39.9%. Consider `CC(C)N(C(=O)[C@H]1C[C@H](CC(=O)NC(C)(C)C)C(=O)N2CCc3c([nH]c4ccc(Cl)cc34)[C@]12C)C(C)C`, for which the inhibition was 26.9%.

Regarding `O=C(c1ccc(CS(=O)Cc2ccccc2Cl)o1)N1CCN(c2ccccc2)CC1` (stereo not drawn), the inhibition was -5.18%. In the case of `CN(CCO)S(=O)(=O)c1ccc2c(c1)C(=O)c1cc(S(=O)(=O)N(C)CCO)ccc1-2` it was 16.6%.

In the case of `CCc1ccc(N2CC(O)=C(c3nc4ccccc4c(=O)[nH]3)C2=N)cc1`, the inhibition is -17%. With `O=C(NCCSCc1ccccc1)c1ccc(Cl)c(S(=O)(=O)N2CCOCC2)c1`, the inhibition was 10.8%. For `COc1ccc(C(N)c2csc(NC(=O)Nc3cccc(C(F)(F)F)c3)n2)cc1` (stereo not drawn) the value was 11.3%; for `O=C1C=C(c2cc(C(F)(F)F)cc(C(F)(F)F)c2)C[C@@H](c2ccc3c(c2)OCO3)C1`, 15%.

`CCCOC(=O)c1[nH]c2c(c1C)C(=O)CC(c1cccs1)C2` (stereo not drawn): the inhibition was 24.4%.

As for `C[C@H](NC(=O)c1[nH]cnc1C(=O)Nc1nccs1)c1ccccc1`, the inhibition is -5.6%. In the case of `COC(=O)Cc1ccc(OC2(C)CCN(Cc3ccc4c(c3)OCCO4)C2)cc1` (stereo not drawn) it was -22.2%; in that of `Cc1ccc(-c2nc3ccc(Cl)cn3c2Cc2ccccc2)cc1`, -75.7%; in that of `O=c1c2ccccc2nc2n1C(CSCc1cccc(C(F)(F)F)c1)CS2` (stereo not drawn), 92.5% (active).

In the case of `Oc1c(CN2CCN(c3ccc(F)cc3)CC2)cc(Cl)c2cccnc12`, the inhibition was 83.5% (active). Regarding `CCCn1c(=S)[nH]c2ccc(C(F)(F)F)cc21`, the inhibition was -4.29%. On to `O=C(CSc1nnnn1-c1ccc2c(c1)CCC2)Nc1ccc2c(c1)OCCO2`, for which the inhibition is 0.48%. `C/C(N)=C(/C#N)C(=O)COC(=O)C1CCN(C(=O)c2ccc(Cl)cc2)CC1`: the inhibition was 3.42%. For `C=CCn1c(Oc2ccc(C(=O)OC)cc2)nc2c1c(=O)n(C)c(=O)n2C` the value was 21%; for `CC1(C)OC(=O)N2CCc3ccccc3C21C` (stereo not drawn), -7.85%. Turning to `CCn1c(/C=C/c2ccc([N+](=O)[O-])o2)nc2ccccc2c1=O`, the inhibition is 97.2% (active). In the case of `CCNC(=S)N1CCN(c2ncccn2)CC1` it was -18.4%.

`CC(=O)N1CCCc2cc(S(=O)(=O)N3CCCC(C(=O)N4CCN(c5cccc(Cl)c5)CC4)C3)ccc21` (stereo not drawn): the inhibition was 93% (active).

Turning to `Cc1cccc(NC(=O)CCN2CC(C)CC(C)C2)c1` (stereo not drawn), the inhibition is 15.6%. Take `CCOC(=O)c1cnc(-n2nc(C)cc2C)nc1NNc1cc(C)nc(-c2ccccc2)n1`: the inhibition was 92.1% (active). For `CN(C)C=NC(=O)c1cccn1-c1ncc(C(F)(F)F)cc1Cl` the value was -4.23%. In the case of `Cc1ccsc1C(=O)N[C@@H](C)c1nnc2ccccn12` it was 1.01%.

`COc1ccccc1-n1c(SCC(=O)Nc2cccc(C(=O)O)c2)nnc1-c1ccccc1O`: the inhibition is -11.2%. For `Cc1cccc(C(=O)Nc2nnc(S(=O)(=O)N3CCCCCC3)s2)c1` the value was -6.34%. In the case of `CCOC(=O)c1c(C)[nH]c(C(=O)OCC(=O)c2ccc(OC)cc2OC)c1C` it was -19.1%; in that of `Cc1cccc(-n2ncc(Cl)c(Cl)c2=O)c1`, 94.3% (active); in that of `O=C1/C(=C\c2ccc([N+](=O)[O-])cc2)CS(=O)(=O)C/C1=C/c1ccc([N+](=O)[O-])cc1`, 96.5% (active).

Turning to `COc1cc(NC(=S)NCc2ccc(S(N)(=O)=O)cc2)cc(OC)c1`, the inhibition is 2.83%. For `Cc1cc(=O)c2ccc(NC(=O)c3ccccc3)cc2[nH]1` the value was -6.37%; for `COc1cccc(/C=N/Nc2cc(C)nc(-c3ccccc3O)n2)c1O`, 86.9% (active). As for `Cn1c(SCC(=O)N2CCCc3ccccc32)nc2ccccc2c1=O`, the inhibition is 86.2% (active). For `COc1ccccc1NC(=S)N1CCN(C(c2ccccc2)c2ccccc2)CC1` the value was 13.3%; for `C/C(CC1CC(C)(C)OC1=O)=N/Nc1nc(-c2ccccc2)cs1` (stereo not drawn), -73.7%; for `CCc1nnc(NC(=O)CCN(c2ccc(C)cc2)S(=O)(=O)c2ccccc2)s1`, -20.5%. For `O=C(C=CC(=O)Nc1ccc(F)cc1F)Nc1ccc(F)cc1F` the value was 12.7%. Turning to `COc1ccc(SCc2noc(C(=O)NCC3CCCO3)c2C(=O)O)cc1` (stereo not drawn), the inhibition is 5.13%. As to `CC1(C)CC(N2CCN(C(c3ccccc3)c3ccccc3)CC2)=CC(=[N+]2CCCCC2)C1`, the inhibition was 88.3% (active). Take `Cc1occc(=O)c1OCc1ccc(F)cc1`: the inhibition was -22.9%. Regarding `Cc1cc(C)cc(OCC(=O)Nc2ccc(S(=O)(=O)Nc3ccccn3)cc2)c1`, the inhibition is 6.49%.

Take `O=C(Nc1nnc(-c2ccc(F)cc2)s1)c1c(F)cccc1Cl`: the inhibition is -31.5%.

For `COc1ccc(CCNC(=O)C(=O)NCC2CCNCC2)cc1OC`, the inhibition was -3.81%. In the case of `COc1ccc(-c2c(C#Cc3ccsc3)c3cc(-c4ccc(CN5CCOCC5)cc4)ccc3n2C)cc1`, the inhibition was 10.2%. Consider `CC1=C(C(=O)N2CCOCC2)CC(CC(=O)NCc2ccco2)C(=O)N1Cc1ccc(F)cc1` (stereo not drawn), for which the inhibition is -16.3%. For the compound `CCOC(=O)c1c(C)[nH]c(C2=NNC(=NC(C)COC)SC2)c1C` (stereo not drawn), the inhibition is -21.6%. In the case of `O=C(N/N=C/c1ccccc1O)C1CCCC1`, the inhibition was 26.7%. Turning to `COC(c1ccccc1)(c1ccccc1)C(Oc1nc(C)cc(C)n1)C(=O)O` (stereo not drawn), the inhibition is 5.7%.

Consider `Cc1nc2ccccc2c(C(=O)O)c1-c1ccccn1`, for which the inhibition was -12.3%. In the case of `C[C@H]([C@@H](O)[C@@H](O)[C@@H](C)C(C)(C)C)[C@H]1CC[C@H]2C3CC[C@H]4C[C@H](OS(=O)(=O)O)[C@@H](OS(=O)(=O)O)C[C@]4(C)[C@H]3CC[C@]12C` (stereo partly drawn) it was -9.66%; in that of `CN(C)CCNC(=O)c1ccc(Cl)c2cc3ccccc3nc12`, 94.1% (active). In the case of `COc1cccc(CN(C)CC(=O)Nc2sc3c(c2C#N)CCC3)c1` it was -22.6%; in that of `COc1ccc(CN2CCCC(CNC(=O)c3ccc(F)cc3)C2)cc1OC` (stereo not drawn), 3.62%; in that of `Cc1nn(Cc2ccccc2Cl)c(C)c1NC(=O)Cn1nc([N+](=O)[O-])c(Cl)c1C`, 3.56%. As for `CC(c1ccco1)N(C(=O)c1ccc(S(=O)(=O)N2CCCCC2)cc1)c1ccccn1` (stereo not drawn), the inhibition is 13.4%.

Turning to `O=C(Nc1cc2c3c(c1)C1CCCC1CN3CC1CCCC21)c1ccc([N+](=O)[O-])cc1` (stereo not drawn), the inhibition was 88.9% (active).
